Laboratory results: PubChem BioAssay AID1159580 (chemical genetic matrix, 2015)
Hit rate of the full screen: of about 5,500 compounds, about 2,000 (36%) were called active. Inconclusive results (about 18%) are left out. Rule as the data show it: active = normalized growth mostly below about 0.91 (no sharp cut-off); inconclusive = no clear call, values can overlap the other calls; inactive = mostly above about 0.92. The list shows a part of the results.

Assay: chemical genetic growth profiling, strain panel (AID 1159580);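 also: tested at 20 µM; growth read once vehicle control cultures reached saturation at 30 °C; 1 = growth at the plate median or of vehicle wells; lower values mean less growth of the strain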
Settings: growth OD

Measured: normalized growth

COc1ccc(OC)c(C(O)C(C)N)c1 (stereo unspecified)
inactive: S. cerevisiae deletion strains, locus YJR066W, strain TOR1, hits give low values 0.991 | S. cerevisiae deletion strains, locus YJR075W, strain HOC1, hits give low values 0.999 | S. cerevisiae deletion strains, locus YKL009W, strain mrt4, hits give low values 0.995 | S. cerevisiae deletion strains, locus YKL068W, hits give low values 0.997 | S. cerevisiae deletion strains, locus YKL085W, strain MDH1 (second series), hits give low values 1 | S. cerevisiae deletion strains, locus YKL085W, strain MDH1, hits give low values 1 | S. cerevisiae deletion strains, locus YKL160W, strain elf1, hits give low values 0.983 | S. cerevisiae deletion strains, locus YKL190W, strain CNB1, hits give low values 1.02 | S. cerevisiae deletion strains, locus YKR001C, strain vps1, hits give low values 1 | S. cerevisiae deletion strains, locus YKR026C, strain gcn3, hits give low values 0.994 | S. cerevisiae deletion strains, locus YKR091W, strain srl3, hits give low values 0.989 | S. cerevisiae deletion strains, locus YLL001W, strain dnm1, hits give low values 0.972 | S. cerevisiae deletion strains, locus YLL026W, hits give low values 0.99 | S. cerevisiae deletion strains, locus YLL041C, strain sdh2, hits give low values 1 | S. cerevisiae deletion strains, locus YLR027C, strain aat2, hits give low values 0.987 | S. cerevisiae deletion strains, locus YLR039C, strain RIC1, hits give low values 1.07 | S. cerevisiae deletion strains, locus YLR058C, strain SHM2, hits give low values 1.01 | S. cerevisiae deletion strains, locus YLR102C, strain apc9, hits give low values 0.992 | S. cerevisiae deletion strains, locus YLR113W, strain HOG1, hits give low values 1.08 | S. cerevisiae deletion strains, locus YLR221C, strain rsa3, hits give low values 0.994 | S. cerevisiae deletion strains, locus YLR258W, strain gsy2, hits give low values 1.01 | S. cerevisiae deletion strains, locus YLR262C, strain YPT6 (second series), hits give low values 0.999 | S. cerevisiae deletion strains, locus YLR262C, strain YPT6, hits give low values 1.08 | S. cerevisiae deletion strains, locus YLR268W, strain sec22, hits give low values 1 | S. cerevisiae deletion strains, locus YLR320W, strain mms22, hits give low values 0.989 | S. cerevisiae deletion strains, locus YLR330W, strain CHS5, hits give low values 1.01 | S. cerevisiae deletion strains, locus YLR342W, strain FKS1 (second series), hits give low values 1.01 | S. cerevisiae deletion strains, locus YLR342W, strain FKS1, hits give low values 0.976 | S. cerevisiae deletion strains, locus YLR357W, strain rsc2, hits give low values 0.971 | S. cerevisiae deletion strains, locus YLR370C, strain arc18, hits give low values 0.988 | S. cerevisiae deletion strains, locus YLR371W, strain rom2, hits give low values 0.989 | S. cerevisiae deletion strains, locus YLR384C, strain iki3, hits give low values 0.987 | S. cerevisiae deletion strains, locus YLR418C, strain cdc73, hits give low values 1.02 | S. cerevisiae deletion strains, locus YML016C, strain PPZ1, hits give low values 1.02 | S. cerevisiae deletion strains, locus YML032C, strain rad52, hits give low values 0.977 | S. cerevisiae deletion strains, locus YML120C, strain ndi1, hits give low values 0.997 | S. cerevisiae deletion strains, locus YML124C, strain tub3, hits give low values 0.993 | S. cerevisiae deletion strains, locus YMR078C, strain ctf18, hits give low values 0.987 | S. cerevisiae deletion strains, locus YMR125W, strain sto1, hits give low values 0.994 | S. cerevisiae deletion strains, locus YMR129W, hits give low values 0.978 | S. cerevisiae deletion strains, locus YMR205C, strain PFK2, hits give low values 1 | S. cerevisiae deletion strains, locus YMR223W, strain ubp8, hits give low values 0.996 | S. cerevisiae deletion strains, locus YMR231W, strain pep5, hits give low values 0.99 | S. cerevisiae deletion strains, locus YMR263W, strain SAP30, hits give low values 1.03 | S. cerevisiae deletion strains, locus YMR307W, strain GAS1, hits give low values 0.992 | S. cerevisiae deletion strains, locus YNL067W, strain RPL9B, hits give low values 1.02 | S. cerevisiae deletion strains, locus YNL071W, strain lat1, hits give low values 1 | S. cerevisiae deletion strains, locus YNL128W, strain TEP1, hits give low values 1.01 | S. cerevisiae deletion strains, locus YNL153C, strain GIM3, hits give low values 1.04 | S. cerevisiae deletion strains, locus YNL175C, strain NOP13, hits give low values 0.996 | S. cerevisiae deletion strains, locus YNL183C, strain NPR1, hits give low values 1.01 | S. cerevisiae deletion strains, locus YNL197C, strain WHI3, hits give low values 1.01 | S. cerevisiae deletion strains, locus YNL209W, strain ssb2, hits give low values 1 | S. cerevisiae deletion strains, locus YNL224C, strain SQS1, hits give low values 1.01 | S. cerevisiae deletion strains, locus YNL233W, strain BNI4, hits give low values 1.02 | S. cerevisiae deletion strains, locus YNL248C, strain rpa49, hits give low values 0.997 | S. cerevisiae deletion strains, locus YNL250W, strain rad50, hits give low values 0.978 | S. cerevisiae deletion strains, locus YNL271C, strain bni1, hits give low values 1 | S. cerevisiae deletion strains, locus YNL298W, strain CLA4, hits give low values 1 | S. cerevisiae deletion strains, locus YNL307C, strain MCK1, hits give low values 0.976 | S. cerevisiae deletion strains, locus YNL322C, strain KRE1 (second series), hits give low values 0.991 | S. cerevisiae deletion strains, locus YNL322C, strain KRE1, hits give low values 1.01 | S. cerevisiae deletion strains, locus YNR049C, strain mso1, hits give low values 0.99 | S. cerevisiae deletion strains, locus YNR052C, strain pop2, hits give low values 0.992 | S. cerevisiae deletion strains, locus YOL006C, strain TOP1, hits give low values 1.13 | S. cerevisiae deletion strains, locus YOL012C, strain htz1 1.17 | S. cerevisiae deletion strains, locus YOL147C, strain pex11, hits give low values 0.979 | S. cerevisiae deletion strains, locus YOR001W, strain rrp6, hits give low values 0.992 | S. cerevisiae deletion strains, locus YOR061W, strain CKA2, hits give low values 1.02 | S. cerevisiae deletion strains, locus YOR069W, strain VPS5, hits give low values 1.01 | S. cerevisiae deletion strains, locus YOR070C, strain gyp1, hits give low values 0.999 | S. cerevisiae deletion strains, locus YOR080W, strain dia2, hits give low values 0.99 | S. cerevisiae deletion strains, locus YOR083W, strain WHI5 (second series), hits give low values 1.01 | S. cerevisiae deletion strains, locus YOR083W, strain WHI5, hits give low values 0.961 | S. cerevisiae deletion strains, locus YOR106W, strain vam3, hits give low values 0.986 | S. cerevisiae deletion strains, locus YOR136W, strain idh2, hits give low values 0.982 | S. cerevisiae deletion strains, locus YOR144C, strain elg1, hits give low values 0.985 | S. cerevisiae deletion strains, locus YOR184W, strain ser1, hits give low values 0.978 | S. cerevisiae deletion strains, locus YOR231W, strain MKK1, hits give low values 1.07 | S. cerevisiae deletion strains, locus YOR265W, strain rbl2, hits give low values 0.997 | S. cerevisiae deletion strains, locus YOR270C, strain vph1, hits give low values 1.01 | S. cerevisiae deletion strains, locus YOR290C, strain snf2, hits give low values 1.01 | S. cerevisiae deletion strains, locus YOR316C, strain cot1, hits give low values 0.991 | S. cerevisiae deletion strains, locus YPL051W, strain arl3, hits give low values 0.991 | S. cerevisiae deletion strains, locus YPL055C, strain LGE1, hits give low values 1.06 | S. cerevisiae deletion strains, locus YPL078C, strain atp4, hits give low values 0.961 | S. cerevisiae deletion strains, locus YPL106C, strain sse1, hits give low values 1.01 | S. cerevisiae deletion strains, locus YPL240C, strain hsp82, hits give low values 0.991 | S. cerevisiae deletion strains, locus YPL241C, strain CIN2, hits give low values 1.01 | S. cerevisiae deletion strains, locus YPL256C, strain CLN2, hits give low values 1.06 | S. cerevisiae deletion strains, locus YPR119W, strain clb2, hits give low values 0.988 | S. cerevisiae deletion strains, locus YPR141C, strain kar3, hits give low values 0.984 | S. cerevisiae deletion strains, locus YPR163C, strain tif3, hits give low values 0.98 | S. cerevisiae deletion strains, locus YPR167C, strain met16, hits give low values 0.996 | S. cerevisiae deletion strains, strain wtn01, hits give low values 1.01 | S. cerevisiae strains, strain wild type, hits give low values 1.01
